FMDV antiviral: High Throughput Screening for Foot and Mouth Disease Virus Antivirals; FMDV antiviral cell-based qHTS; Potency, µM (highest dose often 57.9 µM), most hits filed as inhibitors; hit rate 1.2% among 410,000; calls by dose curve; tested in HEK293T cells; also: read-out not given here; nearly all actives have a fitted effect of over 45% in size
HCV inhibitor: qHTS Assay for Inhibitors of Hepatitis C Virus (HCV); Huh7.5.1 HCVcc-Cre infection, luciferase reporter, 44 h; Potency, µM (highest dose often 41.8 µM), hits mostly inhibitors; hit rate 3.4% among 340,000; active = well fitted inhibition curve with a large enough effect; inconclusive = small, poorly fitted or top-dose-only effect, or another doubt; inactive = no such curve, though single readings can be large or run the other way
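Compounds are dispensed onto cells plated 4 h earlier at 1,000 per well, with HCVcc-Cre virus (about 0.5 moi) added next. Following 44 h of culture, luminescent signal is measured for 15 sec after 15 min with substrate at room temperature.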
LASV entry inh: qHTS for Inhibitors of binding or entry into cells for Lassa Virus; Lassa virus pseudotype entry inhibition, cell reporter; Potency, µM (top dose mostly 37.9 µM), actives largely listed as inhibitors; hit rate 1.2% among 300,000; AID 540256, 2011; calls by dose curve; tested in HEK293 cells; also: nearly all actives have a fitted effect of over 50% in size
MARV entry inh: qHTS for inhibitors of binding or entry into cells for Marburg Virus; Potency, µM (top dose mostly 37.8 µM), hits mostly inhibitors; AID 540276, 2011; Marburg virus pseudotyped entry inhibition, cell reporter; hit rate 1.8% among 300,000; calls by dose curve; tested in HEK293 cells
HCMV antiviral: qHTS Assay for inhibitors of the human cytomegalovirus (HCMV); hit rate 4.5% among 410,000; AID 1259415, 2018; activity change, negative = inhibition, % at 57.5 µM; HFF cells, HCMV-luciferase reporter, 72 h; hits give low values; in the data active = activity change below about -60%; inconclusive = no clear call, values can overlap the other calls; inactive = above about -39%
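Human foreskin fibroblasts infected with luciferase-reporter HCMV at MOI 1 PFU/cell, compounds at two doses. Luciferase measured 72 h post infection; normalized to buffer-only basal and Salinomycin (10uM) controls.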
A number is an active result; - = inactive; ? = inconclusive; . = no result given; [ ] = another dose, or the depositor's remark. Rows were chosen to be rich in hits. Some 7.9% of all compounds tested hit in one or more screens of this group.

SMILES	FMDV antiviral	HCV inhibitor	LASV entry inh	MARV entry inh	HCMV antiviral
C=C[C@H](O)Cc1c(C)n[nH]c1C	.	.	.	-	.
CC(C)CCn1c(N)c(S(=O)(=O)c2cccs2)c2nc3ccccc3nc21	-	?	-	14.6µM	.
Cc1ccsc1/C=N/N1CCN(c2ccccc2)CC1	-	-	?	-	-
CCC(=O)CC(NC(=O)OC)c1ccc(F)cc1 (stereo not drawn)	.	.	.	-	.
CN1c2ccccc2[C@@]2(O)C(=O)[C@@]1(C)[C@@H]1C=CCC[C@H]12	.	.	.	-	.
CCNc1ccc(Br)cc(C(=O)/C=C/c2ccc3c(c2)OCO3)c1=O	?	-	-	-	-
NC(=O)COC(=O)c1ccc(-c2ccccc2)cc1	-	-	-	-	-62
Cc1ccc(NC(=O)N2CCc3cc(S(=O)(=O)N4CCC(C)CC4)ccc32)cc1F	-	.	.	-	-
CCOc1ccc(-c2nonc2NC(=O)COc2ccc(C)c(C)c2)cc1OCC	-	.	-	-	-
Cc1cc2cc(CN(CC3CCCO3)C(=S)Nc3ccccc3)c(=O)[nH]c2cc1C (stereo not drawn)	-	?	7.08µM	?	-81.7
Cc1cc(C)c2nc(N(CCCN(C)C)C(=O)C3=COCCO3)sc2c1	-	31.6µM	?	20µM	-
Cc1ccc(-n2c(C)nc3c(cnn3-c3ccc(F)cc3)c2=O)cc1	?	?	-	?	-83
COc1cccc(NS(=O)(=O)c2ccc3c(c2)CCCN3C(C)=O)c1	.	-	-	-	-60.0
Cc1c(Cl)cccc1NC(=O)CNS(=O)(=O)c1cccs1	-	.	-	.	-
CC=COC(=O)N[C@@H](c1ccccc1)[C@]1(C(C)=O)CCOC1=O	.	.	.	-	.
O=C(CSc1nnc(-c2ccccc2)o1)c1cccc([N+](=O)[O-])c1	-	.	-	-	-
Cc1ccc(CN2CCc3c(OCc4ccc(F)cc4)cccc3C2=O)cc1	?	?	7.1µM	?	-81
COc1cc(OC)c2c(C)c(CC(=O)N3CCCCC3)c(=O)oc2c1	-	.	-	-	-
COc1ccc2c(c1)C13CCCC[C@@H]1C(C2)N(C)CC3 (stereo partly drawn)	-	?	.	.	-
Cc1cccc(-n2c(/C=C/c3ccccn3)nc3ccccc3c2=O)c1	?	?	.	.	-101.0
c1ccc(-c2noc(-c3ccc4c(c3)OCO4)n2)nc1	.	?	0.41µM	?	-81
CC(NC(=O)CSc1nc2c(c(C(F)(F)F)n1)CCc1ccccc1-2)c1ccccc1 (stereo not drawn)	?	13µM	?	?	?
COC1=C[C@H](C(=O)NCc2ccccn2)[C@@]2(C)Cc3ccccc3[C@@H]2CC1=O	.	.	.	-	.
COc1ccccc1CNC(=O)c1cnn(-c2ccc(F)cc2F)c1C1CCN(C(=O)OC(C)(C)C)CC1	-	.	?	.	?
COc1ccc(Cn2c(=O)n(-c3ccc(C)cc3)c(=O)c3c2c2cc(C)ccc2n3C)cc1	-	.	?	.	-
SMILES	FMDV antiviral	HCV inhibitor	LASV entry inh	MARV entry inh	HCMV antiviral
O=C(NCCCN1CCN(c2ccc(F)cc2)CC1)NC12CC3CC(CC(C3)C1)C2	-	?	?	?	-79.4
Cc1ccccc1C(=O)N1CCc2cc(-c3nc(NC(=O)Cc4ccc5c(c4)OCO5)sc3C)ccc21	?	3.16µM	?	-	.
O=C(CCCc1c[nH]c2ccccc12)NCc1ccccc1F	-	-	7.94µM	-	-
CCOC(=O)c1sc(NC(=O)CSc2nc3cccnc3n2C)nc1C	-	-	-	-	-
COc1ccc2c(CNCCc3ccc(SC)cc3)c(C(=O)O)n(Cc3ccc(F)cc3)c2c1	-	.	?	.	-74
CC(C)=CCC/C(C)=C/CNC(=O)C[C@H]1C[C@H](C(=O)N(C(C)C)C(C)C)[C@@]2(C)c3[nH]c4cc(CCC(=O)N(C)C)ccc4c3CCN2C1=O	?	10µM	.	.	-
O=[N+]([O-])c1ccc(NC(=S)NCCc2ccc(Cl)cc2)cc1	-	?	?	?	-107
COc1ccc(-c2nc3c4c(ncn3n2)-c2ccccc2CC42CCCC2)cc1	32µM	?	-	-	-
COc1ccc(OC)c(NC(=O)Cn2c(=O)cc(-c3ccccc3)c3c(C)nn(C)c32)c1	?	.	-	.	-
CC(=O)O[C@H]1[C@@H](O)[C@H](O)[C@H](Oc2c(O)c(C)c3c4c2[C@@H](C)CC[C@@H]4[C@@H](C)C[C@H]3C=C(C)C)O[C@H]1C	-	?	.	.	-96.9
CC(C)Oc1ccc(Br)cc1C(=O)N/N=C/c1c[nH]c2ccccc12	-	10µM	-	?	-
CN(Cc1ccccc1)C(=O)CSc1nc2ccccc2c(=O)n1Cc1ccco1	.	?	5.8µM	6.51µM	-80.2
Cc1cc(C)nc(Sc2ccc([N+](=O)[O-])cc2[N+](=O)[O-])n1	7.1µM	-	?	?	?
COc1cccc(C2CC3(CC(C)(C)NC(=S)N3)Oc3cc(O)ccc32)c1 (stereo not drawn)	-	?	?	-	-
Cc1ccc(C(=O)c2cc(C)sc2NC(=O)CN2CCN(C(=O)c3ccco3)CC2)cc1	?	12.6µM	?	?	-
C=CCC[C@H](Cc1ccc(F)cc1)C(=O)OC[C@@H](NC(=O)[C@@H](CC=C)CC(=O)N(CCO)Cc1ccccc1)C(C)(C)C	?	3.2µM	.	.	-
CCc1ccccc1NC(=O)c1cc2nc(-c3ccc(Br)cc3)cc(C(F)(F)F)n2n1	-	.	-	.	-
CCC(=O)Nc1ccc(Cl)c(NC(=O)c2ccccc2OC)c1	-	-	-	?	-62
O=C(CSCc1nc2ccccc2[nH]1)N1CCN(c2cccc(Cl)c2)CC1	35.5µM	-	-	?	-
Cc1c(C(=O)Nc2ccc(S(=O)(=O)N(C)C3CCN(C)CC3)cc2)oc2c(Cl)cccc12	-	2µM	?	?	-
COc1ccc(Cl)cc1-c1cc2c(c(OC)c1)OCCN(Cc1cccn1-c1nccs1)C2	-	.	.	.	.
COC(=O)c1ccc(-n2c(C)cc(C(=O)COC(=O)CNS(=O)(=O)c3ccc(C)cc3)c2C)cc1	-	-	-	-	-
COc1ccc2c(c1)[C@@]13CCCC[C@H]1[C@@H](C2)NCC3	.	.	?	18.3µM	.
COc1ccc(C(=O)NCc2nnc(SCC(=O)Nc3ccccc3)n2-c2ccc(F)cc2)cc1	-	.	?	-	-
O=C(CNc1ccccc1)N/N=C/c1c(O)ccc2ccccc12	-	10µM	.	.	-89
SMILES	FMDV antiviral	HCV inhibitor	LASV entry inh	MARV entry inh	HCMV antiviral
COc1cccc(NC(=O)CSc2nc3c(sc4ccccc43)c(=O)n2CCN(C)C)c1	-	?	?	?	-
Cc1noc(C)c1CN1CCN2C=C(C(=O)NCCCc3ccccc3)OC2=NC1=O	.	.	.	.	-
Cc1ccc(-n2c(C)cc(C(=O)CN3CCOCC3)c2C)cc1C	-	-	?	-	-
Cc1ccc(NC(=O)Cn2c(=O)ccn(Cc3ccccc3)c2=O)cc1S(=O)(=O)N1CCOCC1	-	11µM	.	.	-
c1ccc(CN2CCN(C3CCCSc4ccccc43)CC2)cc1 (stereo not drawn)	?	-	?	15.8µM	-
CCN(CC)S(=O)(=O)c1ccc(/C=C/C(=O)Nc2ccc(Br)cc2F)cc1	5.01µM	2µM	1.58µM	6.51µM	-73.0
